Assay [1] in a line: antimalarial activity against Dd2 strain (AID 2302;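 active = growth inhibition above 50% at the single 2 µM test dose, taken to imply half-maximal potency below 2 µM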;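 note: 0% = DMSO untreated growth and 100% = chloroquine plus artemisinin killed control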). As to conditions: P. falciparum Dd2 in RBCs, LDH growth readout, 72 h; at 2 µM; stronger effect = higher value.
A short description of assay [2]: human hepatoma cell viability loss – ATP luminescence, cytotoxicity control for P. falciparum antimalarial project, primary screen (AID 2303;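 active = inhibition above 50%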;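 note: 0% = DMSO wells and 100% = digitonin-killed cells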). The note with it: HepG2 viability, 24-48 h, at 10 µM, stronger effect = higher value.
For assay [3], the target named is L-lactate dehydrogenase (Plasmodium falciparum (isolate CDC / Honduras)) (UniProt Q27743). Nature of the assay: PfLDH activity inhibition – cell lysate, 3D7 strain, counter-screen for P. falciparum growth inhibition project (AID 2304).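 Note: 0% = vehicle and 100% = reference inhibitor.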 As to conditions: P. falciparum 3D7 crude extract, LDH APAD/NBT absorbance; at 2 µM; stronger effect = higher value.
Assay [4] is described as follows: inhibition of 3D7 malaria parasite growth – strain 3D7 (AID 2306).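 Note: 0% = DMSO wells and 100% = chloroquine plus artemisinin control wells.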 As to conditions: P. falciparum 3D7 erythrocytic growth, LDH absorbance, 72 h; at 2 µM; stronger effect = higher value.
Assay [5] has as its target Calcium-dependent protein kinase 1 (Plasmodium falciparum (isolate 3D7)) (UniProt P62344). Nature of the assay: PfCDPK1 kinase inhibitors, biochemical, TCAMS library (AID 1159585; cut-off not given, nearly all actives have IC50 up to about 0.98 µM;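 note: inhibitors leave more ATP so luminescence rises with inhibition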). As to conditions: recombinant PfCDPK1, Kinase-Glo ATP depletion luminescence. For orientation: Kinase-Glo reads ATP consumption through a luciferase reaction.
The target of assay [6] is Plasmodium falciparum protein kinase 6 (PK6, PF3D7_1337100) (UniProt Q8IDW1). The assay can be described thus: PfPK6 kinase inhibitors, biochemical, TCAMS library (AID 1159586). As to conditions: recombinant PfPK6, Kinase-Glo ATP depletion luminescence.
For assay [7], the target named is Protein kinase 7 (PK7), Plasmodium falciparum 3D7 (PF3D7_0213400) (UniProt Q7YTF7). The assay can be described thus: inhibition of Plasmodium PK7 catalytic activity – biochemical, TCAMS antimalarial set, Kinase-Glo luminescence (AID 1159587). The note with it: recombinant PfPK7, Kinase-Glo ATP depletion luminescence.
Assay [8] addresses Calcium-dependent protein kinase 4 (Plasmodium falciparum (isolate 3D7)) (UniProt Q8IBS5). The assay can be described thus: PfCDPK4 kinase inhibitors, biochemical, TCAMS library (AID 1159588; cut-off not given, nearly all actives have IC50 up to about 0.91 µM). The note with it: recombinant PfCDPK4, Kinase-Glo ATP depletion luminescence.

A number with no mark means an inactive call. For some of these results: Potency and affinity values are given separately. Calls of active or inactive are those of the source. Unless noted, the rule behind the calls is not given here.

Sequence of Calcium-dependent protein kinase 4 (Plasmodium falciparum (isolate 3D7)) (Q8IBS5 whole entry, looked up): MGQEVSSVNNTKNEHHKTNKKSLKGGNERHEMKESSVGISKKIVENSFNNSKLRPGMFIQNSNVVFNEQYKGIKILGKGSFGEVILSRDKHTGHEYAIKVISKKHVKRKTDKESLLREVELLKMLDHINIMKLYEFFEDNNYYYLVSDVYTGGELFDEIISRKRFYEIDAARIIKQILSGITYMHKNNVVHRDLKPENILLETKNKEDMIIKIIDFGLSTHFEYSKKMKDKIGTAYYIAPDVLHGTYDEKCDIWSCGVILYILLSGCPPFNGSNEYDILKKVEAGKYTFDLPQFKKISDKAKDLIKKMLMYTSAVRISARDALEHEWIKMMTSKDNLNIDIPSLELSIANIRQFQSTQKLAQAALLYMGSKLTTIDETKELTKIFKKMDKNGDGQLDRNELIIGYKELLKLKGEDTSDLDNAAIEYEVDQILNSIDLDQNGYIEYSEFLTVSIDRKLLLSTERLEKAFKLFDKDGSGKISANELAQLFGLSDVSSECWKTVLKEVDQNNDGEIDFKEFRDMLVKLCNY
Sequence of Calcium-dependent protein kinase 1 (Plasmodium falciparum (isolate 3D7)) (P62344 whole entry, looked up): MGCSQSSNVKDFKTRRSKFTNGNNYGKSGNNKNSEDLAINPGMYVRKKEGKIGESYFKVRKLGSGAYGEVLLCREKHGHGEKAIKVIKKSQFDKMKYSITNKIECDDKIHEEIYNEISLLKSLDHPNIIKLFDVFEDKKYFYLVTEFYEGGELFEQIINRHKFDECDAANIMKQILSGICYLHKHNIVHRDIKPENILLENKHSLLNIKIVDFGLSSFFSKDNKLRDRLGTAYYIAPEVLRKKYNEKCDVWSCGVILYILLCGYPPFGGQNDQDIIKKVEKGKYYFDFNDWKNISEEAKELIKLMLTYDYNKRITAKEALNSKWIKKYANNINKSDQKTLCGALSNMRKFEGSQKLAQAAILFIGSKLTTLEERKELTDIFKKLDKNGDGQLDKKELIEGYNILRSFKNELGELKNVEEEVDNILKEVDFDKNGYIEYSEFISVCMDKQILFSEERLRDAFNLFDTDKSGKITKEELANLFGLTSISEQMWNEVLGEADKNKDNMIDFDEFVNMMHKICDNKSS
Sequence of L-lactate dehydrogenase (Plasmodium falciparum (isolate CDC / Honduras)) (Q27743 whole entry, looked up): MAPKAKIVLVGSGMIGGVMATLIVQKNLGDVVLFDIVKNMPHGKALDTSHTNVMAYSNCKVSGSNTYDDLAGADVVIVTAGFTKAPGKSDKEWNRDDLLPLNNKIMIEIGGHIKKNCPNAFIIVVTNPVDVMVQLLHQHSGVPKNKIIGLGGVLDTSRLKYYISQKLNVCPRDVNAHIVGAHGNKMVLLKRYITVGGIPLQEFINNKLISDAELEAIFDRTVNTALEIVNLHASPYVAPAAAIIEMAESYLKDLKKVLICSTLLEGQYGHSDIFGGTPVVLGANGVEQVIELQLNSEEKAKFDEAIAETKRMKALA
Sequence of Plasmodium falciparum protein kinase 6 (PK6, PF3D7_1337100) (Q8IDW1 1-305): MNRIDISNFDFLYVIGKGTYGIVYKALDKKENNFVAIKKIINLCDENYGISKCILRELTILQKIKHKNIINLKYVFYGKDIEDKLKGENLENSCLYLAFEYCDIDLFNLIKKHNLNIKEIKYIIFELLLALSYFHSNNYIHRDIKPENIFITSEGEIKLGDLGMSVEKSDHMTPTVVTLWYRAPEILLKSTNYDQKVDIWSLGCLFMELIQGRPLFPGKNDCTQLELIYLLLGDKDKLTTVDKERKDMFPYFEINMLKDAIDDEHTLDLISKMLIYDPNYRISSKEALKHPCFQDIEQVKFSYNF
Sequence of Protein kinase 7 (PK7), Plasmodium falciparum 3D7 (PF3D7_0213400) (Q7YTF7 1-343): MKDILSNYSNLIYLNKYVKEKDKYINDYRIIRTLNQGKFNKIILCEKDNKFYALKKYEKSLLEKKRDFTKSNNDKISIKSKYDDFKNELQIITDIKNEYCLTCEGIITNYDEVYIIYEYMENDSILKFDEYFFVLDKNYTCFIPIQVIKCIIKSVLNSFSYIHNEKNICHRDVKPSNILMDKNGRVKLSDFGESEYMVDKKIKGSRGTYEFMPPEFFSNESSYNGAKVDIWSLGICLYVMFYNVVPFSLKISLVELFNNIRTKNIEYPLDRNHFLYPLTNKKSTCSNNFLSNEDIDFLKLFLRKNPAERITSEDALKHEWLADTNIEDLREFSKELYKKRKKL

As usually defined, the inhibition is the drop in the measured response relative to a control, in per cent. For the compound `CN1CCN(c2ccnc3ccc(NC(=O)Cc4ccc(-c5ccncc5)c5ccccc45)cc23)CC1`, the growth inhibition in assay [1] is 101% (active); in assay [4], 103% (active). Also, the inhibition in assay [2] is 32%; in assay [3] it was 3%. Also, the outcome in assay [5], in assay [6], in assay [7] and in assay [8] was inactive.
Turning to `S=C(NCCN1CCOCC1)Nc1ccccc1`, the growth inhibition in assay [1] was 1%; in assay [4] it was 94% (active). The inhibition is 3% in assay [2] and 1% in assay [3]. Further, the outcome in assay [5], in assay [6], in assay [7] and in assay [8] was inactive.
On to `N#Cc1ccc(-c2ccc(C(=O)NC3CCN(CCN4CCC(c5cn(CCO)c6ccccc56)CC4)CC3)cc2)cc1`, for which the results for the growth inhibition in assay [1] and in assay [4] were 79% (active) and 100% (active), respectively. Besides, the inhibition is 30% in assay [2] and -2% in assay [3]. Further, the outcome in assay [5], in assay [6], in assay [7] and in assay [8] was inactive.
As to `COc1ccc(CCNCCCCCNCCc2ccc(Cl)cc2)cc1OC`, the growth inhibition was -2% in assay [1] and 101% (active) in assay [4]. In addition, the figures for the inhibition in assay [2] and in assay [3] were 32% and -11%, respectively. The outcome in assay [5], in assay [6], in assay [7] and in assay [8] was inactive.
On to `O=C(/C=C/c1ccc(Cl)c(Cl)c1)NCCCCCN1CCC(C(=O)Nc2ccc(Cl)c(Cl)c2)CC1`, for which the growth inhibition is 0% in assay [1] and 98% (active) in assay [4]. For the same compound, the inhibition in assay [2] was 73% (active); in assay [3] it was -2%. The outcome in assay [5], in assay [6], in assay [7] and in assay [8] was inactive.
`COc1csc2cc(Br)ccc12`: the values for the growth inhibition in assay [1] and in assay [4] were -5% and 101% (active), respectively. For the same compound, the figures for the inhibition in assay [2] and in assay [3] were 6% and -3%, respectively. For the same compound, the result in assay [5], in assay [6], in assay [7] and in assay [8] was inactive.
As for `NC(CC1CC(=O)N1CC(=O)O)C(=O)O` (stereo not given), the growth inhibition in assay [1] was -3%; in assay [4] it was 95% (active). Moreover, the inhibition is 56% (active) in assay [2] and -5% in assay [3]. For the same compound, the outcome in assay [5], in assay [6], in assay [7] and in assay [8] was inactive.
For `Cc1cc(Cl)c(S(=O)(=O)N2CCc3ccccc32)cc1OCC(=O)NC1CCCCC1`, the growth inhibition in assay [1] is 93% (active); in assay [4], 101% (active). Also, the results for the inhibition in assay [2] and in assay [3] were 28% and -3%, respectively. For the same compound, the result in assay [5], in assay [6], in assay [7] and in assay [8] was inactive.
For the compound `O=C(NC1CCN(CC2(c3ccccc3)CCCC2)CC1)c1[nH]ncc1Cl`, the growth inhibition in assay [1] is 87% (active); in assay [4], 83% (active). The inhibition in assay [2] is -3%; in assay [3], 5%. Moreover, the result in assay [5], in assay [6], in assay [7] and in assay [8] was inactive.
`CO/C(=C\C=C\c1cc2cc(Cl)c(Cl)cc2[nH]1)C(=O)NCCCN1CCC(c2ccccc2)CC1`: the growth inhibition was 92% (active) in assay [1] and 100% (active) in assay [4]. Besides, the results for the inhibition in assay [2] and in assay [3] were 33% and -1%, respectively. For the same compound, the outcome in assay [5], in assay [6], in assay [7] and in assay [8] was inactive.
In the case of `CC(C)C[C@H](NC(=O)c1cc2ccccc2s1)C(=O)N[C@H]1CCN(Cc2ccc(I)c(OC3CCN(C)C3)c2)C1` (stereo not given in full), the growth inhibition is 95% (active) in assay [1] and 100% (active) in assay [4]. In addition, the figures for the inhibition in assay [2] and in assay [3] were 99% (active) and 4%, respectively. For the same compound, the result in assay [5], in assay [6], in assay [7] and in assay [8] was inactive.
Turning to `O=C(Nc1cccc(CN2CCCN(Cc3ccc(F)cc3)CC2)c1)c1ccc(Cl)c(Cl)c1`, the growth inhibition in assay [1] is 17%; in assay [4] it was 95% (active). For the same compound, the inhibition is 27% in assay [2] and 7% in assay [3]. Besides, the outcome in assay [5], in assay [6], in assay [7] and in assay [8] was inactive.
`O=C(Nc1ccc(C(F)(F)F)cc1)N[C@H]1CCN(CCCCCNC(=O)[C@@H]2C[C@H]2c2ccc(Cl)c(Cl)c2)C1`: the growth inhibition in assay [1] was -1%; in assay [4], 96% (active). Besides, the inhibition is 41% in assay [2] and -2% in assay [3]. Besides, the outcome in assay [5], in assay [6], in assay [7] and in assay [8] was inactive.
As for `COc1cc(CN2CCC(NC(=O)[C@H](Cc3ccccc3)NC(=O)Nc3ccc(Oc4ccccc4)cc3)C2)ccc1O` (stereo not given in full), the growth inhibition is -2% in assay [1] and 92% (active) in assay [4]. Besides, the results for the inhibition in assay [2] and in assay [3] were 10% and 6%, respectively. Also, the result in assay [5], in assay [6], in assay [7] and in assay [8] was inactive.
Take `Cc1ccc(NC(=O)c2ccc(CN3CCCN(Cc4cccc(Cl)c4)CC3)cc2)cc1C`: the values for the growth inhibition in assay [1] and in assay [4] were 18% and 84% (active), respectively. In addition, the inhibition in assay [2] was 41%; in assay [3], 2%. Besides, the result in assay [5], in assay [6], in assay [7] and in assay [8] was inactive.
`FC(F)(F)c1ccc2nccc(NCc3ccccc3)c2c1`: the values for the growth inhibition in assay [1] and in assay [4] were 56% (active) and 93% (active), respectively. In addition, the inhibition in assay [2] is 18%; in assay [3], -9%. In addition, the outcome in assay [5], in assay [6], in assay [7] and in assay [8] was inactive.
Take `COc1ccc(C2CC(c3cccs3)=NN2C(=O)CNc2ccccc2F)cc1OC` (stereo not given): the growth inhibition in assay [1] is 45%; in assay [4], 87% (active). The inhibition is 11% in assay [2] and 2% in assay [3]. The result in assay [5], in assay [6], in assay [7] and in assay [8] was inactive.
Regarding `CCNc1cc(C)nc(Nc2ccc(C)cc2)n1`, the growth inhibition is 85% (active) in assay [1] and 102% (active) in assay [4]. Besides, the inhibition in assay [2] is 12%; in assay [3], 3%. Moreover, the result in assay [5], in assay [6], in assay [7] and in assay [8] was inactive.
Regarding `Oc1c(C(Nc2ccccn2)c2ccc(Cl)cc2Cl)ccc2cccnc12` (stereo not given), the growth inhibition is 60% (active) in assay [1] and 88% (active) in assay [4]. For the same compound, the inhibition in assay [2] is 42%; in assay [3], 1%. Further, the outcome in assay [5], in assay [6], in assay [7] and in assay [8] was inactive.
On to `COc1ccc(CNC2CCN(C)CC2)cc1-c1ccc(S(=O)(=O)NCC2CCCO2)s1` (stereo not given), for which the values for the growth inhibition in assay [1] and in assay [4] were 18% and 95% (active), respectively. Besides, the inhibition in assay [2] is 18%; in assay [3] it was 5%. Besides, the outcome in assay [5], in assay [6], in assay [7] and in assay [8] was inactive.

The record behind these values is PubChem BioAssay.
